# Measured values as given in PubChem BioAssay (Tox21).
# Values joined by “and” are separate entries in the source; they are usually repeats but may differ in a detail not shown here. Equal values may be shown once. Results filed as inconclusive are left out. Entries that show only a call come without a potency. Some structures have more than one record in an assay (separate samples or runs), and their calls can disagree. Active and inactive are the calls of the source. The call rests on the fitted dose curve; in most records, active means well fitted cell-killing curve with a large enough effect in the repeat runs; inconclusive means weak or mixed curves, or effect the other way; inactive means flat fitted curve, though single readings scatter.
# Test: Caspase-3/7 induction in HepG2 cells by small molecules, qHTS cell viability counter screen (AID 1346981); further: nearly all actives have a fitted effect of over 30% in size
# Conditions: CellTiter-Fluor fluorescence, 17 h; series mostly up to 92.4 µM
# Source text: U.S. Tox21 Program National Center for Advancing Translational Sciences [NCATS] NIH Chemical Genomics Center [NCGC] U.S. Environmental Protection Agency [EPA] National Institutes of Environmental Health Sciences [NIEHS] National Toxicology Program [NTP] U.S. Food and Drug Administration [FDA] Tox21 Assay Overview: Apoptosis is a process of programmed cell death and plays a central role in the development of multicellular organisms. It is a highly regulated process and induces cell death by activating caspases, which are the members of cysteine aspartic acid-specific protease (caspase) family. Caspases involved in apoptosis are classified by their mechanism of action as initiator caspases (caspase-2, -8, -9 and -10) and executioner caspases (caspase-3, -6, and -7). Inhibition of apoptosis results in number of cancers, autoimmune diseases, inflammatory diseases and viral infection. To identify small molecule compounds that induce apoptosis, a homogeneous, luminescent Caspase-Glo 3/7 assay was used. Wild type HepG2 cells were used to screen Tox21 libraries for identifying caspase-3/7 activity inducers. Also cytotoxicity of the compounds was tested in parallel by measuring the cell viability using CellTiter-Fluor assay system in the same wells.
# Tox21 Assay Protocol Summary: HepG2 cells were dispensed at 2,000 per well in 5uL of culture medium into white solid bottom 1536-well plates (Corning Life Sciences, Corning, NY) using a Multidrop Combi (Thermo Scientific, Waltham, MA) dispenser. The assay plates were incubated at 37 C and 5% CO2 for 5hr, and then 23nL of compounds dissolved in DMSO and positive control were transferred using a Pintool station ([…], San Diego, CA). The assay plates were incubated at 37C and 5% CO2 for 17hr. For cytotoxicity read, after 16hr incubation at 37C, 1uL CellTiter-Fluor reagent (Promega Corporation, Madison, WI) was added to each well of the assay plates using Flying Reagent Dispenser (FRD, Aurora Discovery, San Diego, CA). After 1hr incubation at 37C and 5% CO2, the fluorescence signal was quantified using a ViewLux plate reader (PerkinElmer, Shelton, CT).
# Potency means the concentration at half of the fitted maximal effect.
row,Compound,Potency
1,CC[n+]1c(-c2ccccc2)c2cc(N)ccc2c2ccc(N)cc21,38.4 µM (active) and 23.7 µM (active)
2,CC(C)Nc1ccc(Nc2ccccc2)cc1,38.4 µM (active) and 61.1 µM (active)
3,CC(C)(C#N)N=NC(C)(C)C#N,inactive
4,CCOC(=O)c1ccccc1N,inactive
5,CN(C)P(=O)(N(C)C)N(C)C,inactive
6,ClCC(Cl)CCl,inactive
7,Cn1c(-c2ccccc2)cc(-c2ccccc2)[n+]1C,inactive
8,Clc1ccc(C(Cl)(Cl)Cl)cc1,inactive
9,CC1=C(C(=O)Nc2ccccc2)SCCO1,inactive
10,CCCCOCC1CO1 (stereo not given),inactive
11,Brc1ccc(Br)cc1,inactive
12,CC1(C)Cc2cccc(O)c2O1,inactive
13,CC1CC(=O)O1 (stereo not given),inactive
14,C=CC(Cl)CCl (stereo not given),inactive
15,C[N+](C)(C)C,inactive
16,NC(=O)CN1CCCC1=O,inactive
17,CCCCCCCCCC(CC)c1ccc(S(=O)(=O)O)cc1 (stereo not given),inactive
18,Cc1ccc(N=CN(C)C=Nc2ccc(C)cc2C)c(C)c1,inactive
19,ClCc1ccccn1,inactive
20,CCCCOC(=O)COC(=O)c1ccccc1C(=O)OCCCC,inactive

row,Compound,Potency
1,CC(C)=CC1C(C(=O)OCc2cccc(Oc3ccccc3)c2)C1(C)C (stereo not given),inactive
2,COc1ccc(CO)cc1,inactive
3,Clc1cccc(Cl)c1,inactive
4,COP(=S)(OC)Oc1ccc(S(=O)(=O)N(C)C)cc1,inactive
5,COP(=O)(NC(C)=O)SC (stereo not given),inactive
6,CC(C)(O)C#N,inactive
7,Nc1ncn[nH]1,inactive
8,C=CC(=O)OCC(CC)(COC(=O)C=C)COC(=O)C=C,35.3 µM (active) and 24.3 µM (active)
9,CC(C)COC(=O)c1ccccc1C(=O)OCC(C)C,inactive
10,C=C(C)C#N,inactive
11,O=P(OCCCl)(OCCCl)OCCCl,inactive
12,CNC(=O)Oc1cccc2c1OC(C)(C)C2,inactive
13,Oc1ccc(Cl)cc1Cc1ccccc1,61.9 µM (active) and inactive
14,Nc1ccc([N+](=O)[O-])cc1N,54.4 µM (active) and 54.5 µM (active)
15,O=C1Nc2ccc(Cl)cc2C(c2ccccc2)=NC1O (stereo not given),inactive
16,COP(=S)(OC)Oc1ccc(Sc2ccc(OP(=S)(OC)OC)cc2)cc1,inactive
17,O=NN1CCOCC1,inactive
18,CCNCC,inactive
19,COc1ccc(C=O)cc1OC,inactive
20,O=[N+]([O-])c1ccc(Nc2ccccc2)cc1,48.9 µM (active) and 24.3 µM (active)
